# Tested on: ULK3
# Conditions: concentration: 1 μM, replicates: in singlicate; n = 1
# 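Note: KINOMEscan kinase panel screen.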
row,Compound,%Inh
1,Nc1nc(N)c2nc(-c3ccccc3)[nH]c2n1 [SKF-12778],30%
2,COc1cc2nccc(Nc3cccc(Oc4ccccc4)c3)c2cc1OC.Cl [GW284543],8%
3,CCc1ccc(-c2ccc3c(c2)-c2nn(C)cc2S(=O)(=O)N3C)cc1,0%
4,O=C(NCc1cccs1)c1cc(C(=O)c2c(Cl)cccc2Cl)c[nH]1 [GW823670],0%
5,CCCC(=O)Nc1n[nH]c2ncc(-c3cccc4ccccc34)cc12 [SB-642057],26%
6,CCC(=O)c1c(-c2ccccc2)c2cc(Cl)ccc2c(=O)n1Cc1cc(S(C)(=O)=O)n(CC(F)F)n1,0%
7,Nc1ncnc2c1ncn2-c1cccc(F)c1 [SKF-97560],21%
8,Cc1c(Cn2c(C)nn3c(=O)cc(N4CCO[C@H](C)C4)nc23)cccc1C(F)(F)F [GSK2373690],21%
9,COc1cc(Nc2nccc(N3CCC(NC(=O)C4COc5ccccc5O4)C3)n2)cc(OC)c1OC (stereo not drawn) [GSK1379761],69%
10,Cc1ccccc1COc1cc(-n2cnc3cc(Cl)ccc32)sc1C(N)=O [GW813349],0%
11,Cc1ccc(-c2ccc3c(ccc4sc5c(c43)NC[C@@H](C)N=C5N(C)C)n2)cn1,0%
12,Fc1cccc(CSc2nnc(-c3ccc4c(c3)CCO4)o2)c1,11%
13,CN1C(=O)C(Nc2cc(Cl)c(O)c(Cl)c2)=C(c2ccc(Cl)cc2)C1=O [SB-404321],0%
14,CCC(=O)c1c(-c2ccccc2)c2cc(Cl)ccc2c(=O)n1Cc1ccc(C(=O)O)cc1,0%
15,COc1cc(Nc2nccc(N3CCC(NC(=O)C(C)c4ccc(Cl)cc4)C3)n2)cc(OC)c1OC (stereo not drawn) [GSK1379757],42%
16,C[C@@H]1CC[C@H](C(=O)NC2CCCCC2)CN1c1cc(-c2ccc3c(N)n[nH]c3c2)nc(N)n1 [GSK2291363],11%
17,COc1ccc(-c2coc3ccc(-c4nnc(SCc5cccc(C#N)c5)o4)cc23)cc1,81%
18,CCS(=O)c1ccc(-c2coc3ccc(-c4nnc(C)o4)cc23)cc1 (stereo not drawn),0%

row,Compound,%Inh
1,Cc1cc(Nc2nc(-c3cccc(C)n3)nc3ccccc23)ccn1 [GW872411],0%
2,COC(=O)c1c(-c2ccccc2)c2cc(Br)ccc2c(=O)n1Cc1ccc(S(C)(=O)=O)cc1,13%
3,Nc1nccc2scc(-c3ccc4c(c3)CCN4C(=O)Cc3ccccc3)c12 [GSK2576924],12%
4,O=C(NCCNc1ccnc(Nc2ccc(F)cc2)n1)Nc1ccc2c(c1)OCO2 [GSK1379882],21%
5,COC(=O)c1c(-c2ccccc2)c2cc(Br)ccc2c(=O)n1Cc1ccc(NC(=O)CCC(=O)O)cc1,16%
6,Nc1ncnc2c1ncn2-c1ccc(Cl)cc1 [AH2635],2%
7,O=C(Nc1n[nH]c2cc(-c3ccccc3F)ccc12)C1CC1 [SB-733371],33%
8,Nc1n[nH]c2nnc(-c3ccccc3)c(-c3ccccc3)c12 [GW554060],16%
9,FC(F)(F)c1ccc(-c2ncn(CCCN3CCOCC3)c2-c2ccncc2)cc1 [SB-217780],4%
10,COc1ccc(-n2cnc3c(N)ncnc32)cc1 [SKF-97236],10%
11,CCC(=O)c1c(-c2ccccc2)c2cc(Cl)ccc2c(=O)n1Cc1cc(C(=O)NC2CC2)n(C)n1,2%
12,CCC(=O)c1c(-c2ccccc2)c2cc(Cl)ccc2c(=O)n1Cc1cc(S(C)(=O)=O)n(CCC(C)(C)O)n1,0%
13,COC(=O)c1c(-c2ccccc2)c2cc(C)ccc2c(=O)n1Cc1ccccc1,0%
14,COc1cc(Nc2ccnc3ccc(C(F)(F)F)cc23)cc(OC)c1OC [GW577382],14%
15,COc1ccc(-c2cc3c(C)nc(N)nc3n([C@H]3CC[C@H](OCCO)CC3)c2=O)cn1,3%
16,Cc1nnc(-c2ccc3ncn(-c4ccc(S(C)=O)cc4)c3c2)o1 (stereo not drawn),0%
17,COc1cc2ncn(-c3cc(OCc4ccc(S(C)(=O)=O)cc4)c(C(N)=O)s3)c2cc1OC [GW869979],22%
18,CCC(=O)c1c(-c2ccccc2)c2cc(Cl)ccc2c(=O)n1Cc1cc(S(C)(=O)=O)n(CC(N)=O)n1,8%

# Tested on: T1, VEGFR2
# T1 construct: gene KDR
# Conditions: concentration: 1 μM, replicates: in singlicate; n = 1
row,Compound,%Inh
1,Nc1nc(N)c2nc(-c3ccccc3)[nH]c2n1 [SKF-12778],0%
2,COc1cc2nccc(Nc3cccc(Oc4ccccc4)c3)c2cc1OC.Cl [GW284543],12%
3,CCc1ccc(-c2ccc3c(c2)-c2nn(C)cc2S(=O)(=O)N3C)cc1,0%
4,O=C(NCc1cccs1)c1cc(C(=O)c2c(Cl)cccc2Cl)c[nH]1 [GW823670],0%
5,CCCC(=O)Nc1n[nH]c2ncc(-c3cccc4ccccc34)cc12 [SB-642057],11%
6,CCC(=O)c1c(-c2ccccc2)c2cc(Cl)ccc2c(=O)n1Cc1cc(S(C)(=O)=O)n(CC(F)F)n1,0%
7,Nc1ncnc2c1ncn2-c1cccc(F)c1 [SKF-97560],6%
8,Cc1c(Cn2c(C)nn3c(=O)cc(N4CCO[C@H](C)C4)nc23)cccc1C(F)(F)F [GSK2373690],0%
9,COc1cc(Nc2nccc(N3CCC(NC(=O)C4COc5ccccc5O4)C3)n2)cc(OC)c1OC (stereo not drawn) [GSK1379761],0%
10,Cc1ccccc1COc1cc(-n2cnc3cc(Cl)ccc32)sc1C(N)=O [GW813349],11%
11,Cc1ccc(-c2ccc3c(ccc4sc5c(c43)NC[C@@H](C)N=C5N(C)C)n2)cn1,0%
12,Fc1cccc(CSc2nnc(-c3ccc4c(c3)CCO4)o2)c1,0%
13,CN1C(=O)C(Nc2cc(Cl)c(O)c(Cl)c2)=C(c2ccc(Cl)cc2)C1=O [SB-404321],0%
14,CCC(=O)c1c(-c2ccccc2)c2cc(Cl)ccc2c(=O)n1Cc1ccc(C(=O)O)cc1,0%
15,COc1cc(Nc2nccc(N3CCC(NC(=O)C(C)c4ccc(Cl)cc4)C3)n2)cc(OC)c1OC (stereo not drawn) [GSK1379757],0%
16,C[C@@H]1CC[C@H](C(=O)NC2CCCCC2)CN1c1cc(-c2ccc3c(N)n[nH]c3c2)nc(N)n1 [GSK2291363],8%
17,COc1ccc(-c2coc3ccc(-c4nnc(SCc5cccc(C#N)c5)o4)cc23)cc1,10%
18,CCS(=O)c1ccc(-c2coc3ccc(-c4nnc(C)o4)cc23)cc1 (stereo not drawn),10%

row,Compound,%Inh
1,Cc1cc(Nc2nc(-c3cccc(C)n3)nc3ccccc23)ccn1 [GW872411],0%
2,COC(=O)c1c(-c2ccccc2)c2cc(Br)ccc2c(=O)n1Cc1ccc(S(C)(=O)=O)cc1,0%
3,Nc1nccc2scc(-c3ccc4c(c3)CCN4C(=O)Cc3ccccc3)c12 [GSK2576924],5%
4,O=C(NCCNc1ccnc(Nc2ccc(F)cc2)n1)Nc1ccc2c(c1)OCO2 [GSK1379882],9%
5,COC(=O)c1c(-c2ccccc2)c2cc(Br)ccc2c(=O)n1Cc1ccc(NC(=O)CCC(=O)O)cc1,0%
6,Nc1ncnc2c1ncn2-c1ccc(Cl)cc1 [AH2635],0%
7,O=C(Nc1n[nH]c2cc(-c3ccccc3F)ccc12)C1CC1 [SB-733371],4%
8,Nc1n[nH]c2nnc(-c3ccccc3)c(-c3ccccc3)c12 [GW554060],0%
9,FC(F)(F)c1ccc(-c2ncn(CCCN3CCOCC3)c2-c2ccncc2)cc1 [SB-217780],14%
10,COc1ccc(-n2cnc3c(N)ncnc32)cc1 [SKF-97236],0%
11,CCC(=O)c1c(-c2ccccc2)c2cc(Cl)ccc2c(=O)n1Cc1cc(C(=O)NC2CC2)n(C)n1,0%
12,CCC(=O)c1c(-c2ccccc2)c2cc(Cl)ccc2c(=O)n1Cc1cc(S(C)(=O)=O)n(CCC(C)(C)O)n1,2%
13,COC(=O)c1c(-c2ccccc2)c2cc(C)ccc2c(=O)n1Cc1ccccc1,0%
14,COc1cc(Nc2ccnc3ccc(C(F)(F)F)cc23)cc(OC)c1OC [GW577382],0%
15,COc1ccc(-c2cc3c(C)nc(N)nc3n([C@H]3CC[C@H](OCCO)CC3)c2=O)cn1,0%
16,Cc1nnc(-c2ccc3ncn(-c4ccc(S(C)=O)cc4)c3c2)o1 (stereo not drawn),3%
17,COc1cc2ncn(-c3cc(OCc4ccc(S(C)(=O)=O)cc4)c(C(N)=O)s3)c2cc1OC [GW869979],20%
18,CCC(=O)c1c(-c2ccccc2)c2cc(Cl)ccc2c(=O)n1Cc1cc(S(C)(=O)=O)n(CC(N)=O)n1,0%

# From paper PMC5540273 (PLoS ONE, 2017)
